The whole screen tested about 5,500 compounds, of which about 2,000 (36%) were called active. Inconclusive results (about 18%) are left out. No stated cut-off is given here; in the data, active means normalized growth mostly below about 0.91 (no sharp cut-off); inconclusive means no clear call, values can overlap the other calls; inactive means mostly above about 0.92. The list shows a part of the results.
Assay: chemical genetic growth profiling, strain panel (AID 1159580);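 further: tested at 20 µM; growth read once vehicle control cultures reached saturation at 30 °C; 1 = growth at the plate median or of vehicle wells; lower values mean less growth of the strain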
Settings: S. cerevisiae deletion strains, growth OD

Measured: normalized growth

CC1(C)c2ccccc2N(CCC(N)=O)C12C=Cc1c(ccc3ccccc13)O2 (stereo unspecified)
inactive: locus YAR019C, strain CDC15, hits give low values 0.972 | locus YBL105C, strain PKC1, hits give low values 0.968 | locus YBR135W, strain CKS1, hits give low values 0.97 | locus YBR136W, strain MEC1, hits give low values 0.95 | locus YBR160W, strain CDC28, hits give low values 0.971 | locus YDL017W, strain CDC7, hits give low values 0.965 | locus YDL028C, strain MPS1, hits give low values 0.969 | locus YDL101C, strain DUN1, hits give low values 0.955 | locus YDL108W, strain KIN28, hits give low values 0.944 | locus YDL132W, strain cdc53, hits give low values 0.964 | locus YDL214C, strain PRR2, hits give low values 0.901 | locus YDR052C, strain DBF4, hits give low values 0.97 | locus YDR054C, strain cdc34, hits give low values 0.956 | locus YDR226W, strain ADK1, hits give low values 0.973 | locus YDR477W, strain SNF1, hits give low values 0.939 | locus YER123W, strain YCK3, hits give low values 0.865 | locus YER133W, strain GLC7, hits give low values 0.927 | locus YFL009W, strain cdc4, hits give low values 0.979 | locus YFL029C, strain CAK1, hits give low values 0.964 | locus YFR003C, strain YPI1, hits give low values 0.959 | locus YFR019W, strain FAB1, hits give low values 0.943 | locus YFR028C, strain CDC14, hits give low values 0.981 | locus YGR040W, strain KSS1, hits give low values 0.92 | locus YGR052W, strain FMP48, hits give low values 0.968 | locus YGR092W, strain DBF2, hits give low values 0.906 | locus YHR030C, strain SLT2, hits give low values 1.04 | locus YHR079C, strain IRE1, hits give low values 0.973 | locus YHR082C, strain KSP1, hits give low values 0.97 | locus YHR205W, strain SCH9, hits give low values 0.956 | locus YIL147C, strain SLN1, hits give low values 0.971 | locus YJL095W, strain BCK1, hits give low values 0.975 | locus YJL128C, strain PBS2, hits give low values 0.907 | locus YJL157C, strain FAR1, hits give low values 0.896 | locus YJR016C, strain ILV3, hits give low values 0.969 | locus YJR066W, strain TOR1 (second series), hits give low values 0.891 | locus YJR066W, strain TOR1, hits give low values 0.962 | locus YKL048C, strain ELM1, hits give low values 0.912 | locus YKL067W, strain YNK1, hits give low values 0.918 | locus YKL101W, strain HSL1, hits give low values 0.908 | locus YKL193C, strain SDS22, hits give low values 0.959 | locus YKL203C, strain TOR2, hits give low values 0.985 | locus YLR113W, strain HOG1, hits give low values 0.919 | locus YLR133W, strain CKI1, hits give low values 0.944 | locus YLR403W, strain SFP1, hits give low values 0.915 | locus YML070W, strain DAK1, hits give low values 0.883 | locus YMR001C, strain CDC5, hits give low values 0.966 | locus YMR205C, strain PFK2 (second series), hits give low values 0.926 | locus YMR277W, strain FCP1, hits give low values 0.968 | locus YNL006W, strain LST8, hits give low values 0.986 | locus YNL020C, strain ARK1, hits give low values 0.915 | locus YNL161W, strain CBK1, hits give low values 0.966 | locus YNL183C, strain NPR1, hits give low values 0.989 | locus YNL207W, strain RIO2, hits give low values 0.96 | locus YNL222W, strain SSU72, hits give low values 0.962 | locus YNL307C, strain MCK1 (second series), hits give low values 0.922 | locus YOL078W, strain AVO1, hits give low values 0.96 | locus YOL136C, strain PFK27, hits give low values 0.907 | locus YOR061W, strain CKA2, hits give low values 0.889 | locus YOR119C, strain RIO1, hits give low values 0.968 | locus YOR231W, strain MKK1, hits give low values 0.95 | locus YOR329C, strain SCD5, hits give low values 0.971 | locus YPL031C, strain PHO85, hits give low values 0.921 | locus YPL153C, strain RAD53, hits give low values 0.931 | locus YPL204W, strain HRR25, hits give low values 0.937 | locus YPL209C, strain IPL1, hits give low values 0.966 | locus YPL256C, strain CLN2, hits give low values 0.925 | locus YPR025C, strain CCL1, hits give low values 0.973 | locus YPR106W, strain ISR1, hits give low values 0.957 | locus YPR111W, strain DBF20, hits give low values 0.963 | strain NNK1, hits give low values 0.944 | strain TSCII, hits give low values 0.97
